# The whole screen tested about 65,000 compounds, of which about 320 (0.49%) were called active.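 Rule for the calls: active = the 320 compounds with the highest percent inhibition in the single-dose primary screen, excluding strongly autofluorescent ones (cut at about 32% in these data); inactive = the rest, inconclusive results apart.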 The sample as a whole holds a higher share of actives than the screen did.
# Tested on: diphosphomevalonate decarboxylase (Streptococcus pneumoniae D39)
# Test: S. pneumoniae DPM-DC inhibitors, primary screen, biochemical, PK/LDH-coupled NADH fluorescence (AID 556);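 for inhibition: kinetic rate of NADH fluorescence loss reporting ADP formed by the decarboxylase; 0% = full reaction rate with carrier and 100% = no-substrate background rate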
# Settings: purified DPM-DC, at 10 µM
# [1] = stronger effect = higher value unless noted
# [2] = measured here: pilot screen trials, stronger effect = higher value
compound,measurement,setting,value
COc1ccc(-c2ccnc(SCC(=O)N3CCOCC3)n2)cc1,inhibition,[1],inactive
COc1cc(NS(=O)(=O)c2ccc(NC(C)=O)cc2)cc(OC)c1,inhibition,[1],inactive
CCC(=O)Nc1sc(C(=O)N2CCCCC2)c(C)c1C#N,inhibition,[1],inactive
O=C(CNC(=O)c1ccco1)OCC(=O)c1ccccc1,inhibition,[1],14% (inactive)
Cc1ccc2nc(NC(=O)C3CCN(S(=O)(=O)c4ccc5c(c4)oc(=O)n5C)CC3)sc2c1,inhibition,[1],inactive
CCS(=O)(=O)n1nc(-c2ccc(OC)cc2)nc1SC,inhibition,[1],inactive
Cn1c(SCC(=O)N2CCOCC2)nnc1-c1ccc(NC(=O)c2ccccc2F)cc1,inhibition,[1],100% (active)
Cn1c(SCC(=O)Nc2cccc(O)c2)nnc1-c1ccc(S(=O)(=O)N2CCOCC2)cc1,inhibition,[1],inactive
Cc1ccccc1C(=O)Nc1cccc(-c2nnc(SCC(=O)O)n2C)c1,inhibition,[1],3% (inactive)
O=C1OC(NC(=O)c2ccccc2)C(N2CCOCC2)=C1Cl (stereo unspecified),inhibition,[1],9% (inactive)
CCOc1ccc(-n2c(SC(C)C(=O)OC)nc3c(c2=O)SCC3)cc1 (stereo unspecified),inhibition,[1],1% (inactive)
O=C(NCc1ccccn1)c1cnc2sccn2c1=O,inhibition,[1],27% (inactive)
CC(C)Cc1cc(C(=O)Nc2cc(Br)ccc2O)no1,inhibition,[1],inactive
CCCC(C)n1[nH]c(=O)c2c(C)cc(C)nc21 (stereo unspecified),inhibition,[1],inactive
Cc1nnc(SCC(=O)N(C(C)C)C(C)C)nc1C,inhibition,stronger effect = higher value,4% (inactive)
same,inhibition,[2],0%
CC(C)(C)c1ccc(NC(=O)NCc2ccco2)cc1,inhibition,[1],inactive
CCCn1c(SCC(=O)c2ccc3c(c2)OCCO3)nnc1C(C)C,inhibition,[1],4% (inactive)
CS(=O)(=O)N1CCN(C(=O)Cc2ccccc2)CC1,inhibition,[1],inactive
CC1(C)Cc2cccc(OCC(=O)Nc3nccs3)c2O1,inhibition,[1],inactive
CCOC(=O)C1CCCN(C(=O)c2sc3nc(C)nc(N4CCOCC4)c3c2C)C1 (stereo unspecified),inhibition,[1],inactive
O=C(CN1CCN(c2ccccn2)CC1)NCc1cccs1,inhibition,[1],inactive
CC(C)COC(=O)C1C2C=CC3(CN(C(C)c4ccc(Br)cc4)C(=O)C13)O2 (stereo unspecified),inhibition,stronger effect = higher value,22% (inactive)
same,inhibition,[2],0%
CCOC(=O)N1CCC(O)(c2cc(C)c(C)cc2C)CC1,inhibition,[1],"0.5% [measured here: pilot screen trials, stronger effect = higher value]"
same,outcome,[1],inactive
O=C(C1=C(O)C(=O)N(c2ncccn2)C1c1cccs1)c1ccco1 (stereo unspecified),inhibition,[1],1% (inactive)
Cc1[nH]c2ccc(S(N)(=O)=O)cc2c1C,inhibition,[1],inactive
CCN(CC)c1ccc(C(=O)OCC(=O)c2ccco2)cc1,inhibition,[1],inactive
Cc1ccc(S(=O)(=O)N2CC(=O)Nc3ccccc32)cc1C,inhibition,[1],inactive
Cc1nc(NC(=O)C23CCC(C)(C(=O)O2)C3(C)C)sc1C (stereo unspecified),inhibition,stronger effect = higher value,6% (inactive)
same,inhibition,[2],2%
Cc1noc(C)c1C(=O)OCC(=O)/C=C1\N(C)c2ccccc2C1(C)C,inhibition,[1],inactive
CCOC(=O)CN1CC23C=CC(O2)C(C(=O)Nc2ccc(F)cc2)C3C1=O (stereo unspecified),inhibition,[1],inactive
CCOCCOC(=O)C1=C(C)N(C)C(=O)NC1c1ccccc1F (stereo unspecified),inhibition,[1],inactive
Cc1c(C(=O)NCCN2CCOCC2)sc2nc(-c3ccc(F)cc3)cn12,inhibition,[1],9% (inactive)
Cc1c(C(=O)NCC2CCCO2)sc2nc(-c3ccccc3)cn12 (stereo unspecified),inhibition,[1],35% (active)
Cc1c(C(=O)N2CC(C)OC(C)C2)sc2nc(-c3ccccc3)cn12 (stereo unspecified),inhibition,[1],inactive
C=CCn1c(C2CC(=O)N(c3ccc(C)cc3)C2)nc2ccccc21 (stereo unspecified),inhibition,[1],inactive
O=C(CSc1nc2cc3c(cc2c(=O)n1CCC1=CCCCC1)OCO3)NCc1ccco1,inhibition,[1],inactive
CCNS(=O)(=O)c1ccc(NC(=O)Nc2cccc(C(F)(F)F)c2)cc1,inhibition,[1],inactive
CCCCOc1ccc(C(C)(O)CCN2CCOCC2)cc1 (stereo unspecified),inhibition,[1],inactive
CC1(C)Oc2ccc(C(=O)N3CCOCC3)cc2N(CC(=O)Nc2ccccc2)C1=O,inhibition,[1],inactive
CCCCNc1nc2ccccc2nc1NS(=O)(=O)c1cccs1,inhibition,[1],2% (inactive)
Cc1ccc(CN2C(=O)CCC2C(=O)NCCCN2CCCCC2C)cc1 (stereo unspecified),inhibition,[1],inactive
Cn1c(SCc2nc3ccccc3s2)nnc1-c1ccc2c(c1)OCO2,inhibition,[1],inactive
Cc1cccc(N2CCN(C(=O)C3CCN(S(=O)(=O)c4cnc[nH]4)CC3)CC2)c1C,inhibition,[1],inactive
CCCCCCOC(=O)NCC(O)c1ccccc1 (stereo unspecified),inhibition,[1],inactive
Cc1nc(NCc2ccccc2)c(C(N)=O)c2c1COC(C)(C)C2,inhibition,[1],24% (inactive)
Cc1nc(NCCN)c(C#N)c2c1COC(C)(C)C2,inhibition,[1],32% (active)
Cc1cc(C)c(S(=O)(=O)NCCCN2CCOCC2)cc1Br,inhibition,[1],inactive
Cc1ccc(S(=O)(=O)NCCN2CCOCC2)cc1C,inhibition,stronger effect = higher value,80% (active)
same,inhibition,[2],0%
Cn1c(=O)c(=O)n(C)c2cc(S(=O)(=O)NCCc3ccccc3)ccc21,inhibition,[1],inactive
COCCNC(=O)CN1C(=O)CSc2ncccc21,inhibition,[1],"0% [measured here: pilot screen trials, stronger effect = higher value]"
same,outcome,[1],inactive
